Drawing on ChEMBL document CHEMBL3988442, “University of Dundee, Small-Polar-MMV Screening Library” (2021), this text covers Percent Effect for 17 compounds.

Test [1] addresses T1, Aspartate--tRNA(Asp/Asn) ligase (Mycobacterium tuberculosis (strain ATCC 25618 / H37Rv)) (UniProt P9WFW3).
T1 sequence (whole entry): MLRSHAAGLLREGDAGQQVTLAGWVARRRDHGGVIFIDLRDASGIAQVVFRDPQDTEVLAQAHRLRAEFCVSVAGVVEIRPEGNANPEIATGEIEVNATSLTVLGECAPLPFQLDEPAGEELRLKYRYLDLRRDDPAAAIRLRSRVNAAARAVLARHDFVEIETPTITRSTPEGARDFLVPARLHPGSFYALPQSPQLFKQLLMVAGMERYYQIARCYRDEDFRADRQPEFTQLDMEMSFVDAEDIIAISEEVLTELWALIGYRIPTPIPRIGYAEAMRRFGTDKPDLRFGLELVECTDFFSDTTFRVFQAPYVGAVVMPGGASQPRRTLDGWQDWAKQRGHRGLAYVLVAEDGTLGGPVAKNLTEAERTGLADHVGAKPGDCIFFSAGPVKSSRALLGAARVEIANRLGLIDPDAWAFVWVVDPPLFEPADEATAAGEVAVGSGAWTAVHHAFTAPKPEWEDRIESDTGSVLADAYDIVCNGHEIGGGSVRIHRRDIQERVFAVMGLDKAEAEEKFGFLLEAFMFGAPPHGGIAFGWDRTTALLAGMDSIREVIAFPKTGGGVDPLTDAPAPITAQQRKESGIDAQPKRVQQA
The test is described as follows: Assay for Asp RNA synthetase-1 from Mycobacterium tuberculosis. In kind it is functional. Also on record: scale not given: direction of the effect not stated beside the values. The note with it: 30 µM.

In test [2] the target is Shiga toxin 2 (Escherichia coli O157:H7) (UniProt P09385+P09386). The test can be described thus: E. coli 0.157:H7 Shiga Toxin SOP - stx2 screening assay. As to conditions: 30 µM. In kind it is functional. Also on record: scale not given: direction of the effect not stated beside the values.

For `Cc1nn(CC(C)C)c(N(C)C)c1CNCc1cccc2c1OCO2`, the results for the Percent Effect in test [1] and in test [2] were 1.9% and 20.6%, respectively.

In the case of `FC1(F)CCN(Cc2cccnc2)CC12CCN(c1ccccn1)C2` (centres undefined), the Percent Effect in test [1] was determined as 1.91%; in test [2], 4.74%.

In the case of `Cc1ncc(CNC(=O)CCOc2ccccc2)c(C2CCCN2C)n1` (centres undefined), the Percent Effect in test [1] was 5.05%; in test [2], -10.2%.

On to `COc1ccc(OCc2sc(C3(O)CCCNCC3)nc2C)cc1` (centres undefined), for which the Percent Effect came out at 5.08% in test [1] and 7.21% in test [2].

Turning to `Cc1nn(C)c(C)c1NC(=O)CN1CCc2c(nc(C3CC3)n2C)C1`, the Percent Effect in test [1] is -0.703%; in test [2], -17.4%.

`Cc1nn(C)c(N(C)C)c1CNC1CCc2c(F)cccc21` (centres undefined): the Percent Effect was -3.35% in test [1] and 33.1% in test [2].

For the compound `CNC(=O)CS(=O)(=O)Cc1coc(-c2ccc(OC)cc2)n1`, the values for the Percent Effect in test [1] and in test [2] were -0.993% and -5.58%, respectively.

For the compound `CS(=O)(=O)Cc1cccc(C(=O)N2CCCC(n3cccn3)C2)c1` (centres undefined), the Percent Effect in test [1] was -2.52%; in test [2], -47.9%.

Turning to `CCN1CC2(CCC1=O)CCN(C(=O)c1ccc(Cl)cc1O)CC2`, the Percent Effect in test [1] is -1.67%; in test [2], -16.7%.

For the compound `O=S(=O)(CCNCc1cccc2c1OCCO2)N1CCOCC1`, the figures for the Percent Effect in test [1] and in test [2] were -2.82% and -39%, respectively.

In the case of `CN(Cc1ncc(-c2ccccc2)o1)CC1CCCN1c1cccnn1` (centres undefined), the Percent Effect in test [1] turned out to be 0.259%; in test [2], 5.15%.

Consider `Cc1ccc(F)cc1NC(=O)NCC(C)N1CCOCC1` (centres undefined), for which the Percent Effect is -1.14% in test [1] and -35% in test [2].

`COc1cccc(S(=O)(=O)N2CCn3cnc(COCC4CC4)c3C2)c1`: the Percent Effect is 6.08% in test [1] and 1.15% in test [2].

Turning to `CCn1ncc2c1C(COCC1CC1)CN(S(=O)(=O)N(C)C)C2` (centres undefined), the results for the Percent Effect in test [1] and in test [2] were -1.37% and -9.58%, respectively.

On to `O=C(NCCN1CCCCC1)c1ccoc1`, for which the Percent Effect in test [1] is 2.52%; in test [2], -21.3%.

For the compound `Cc1ccoc1-c1nnc(CN2CCn3c(nnc3C3CC3)C2)o1`, the Percent Effect in test [1] was -2.98%; in test [2], -36.6%.

Take `CNC(=O)c1ccc(CN(C(=O)c2scnc2C)C2CC2)cc1`: the values for the Percent Effect in test [1] and in test [2] were -2.83% and -32.1%, respectively.
